# Test results taken from the supplement of paper PMC11172423.
# Unmarked numbers belong to inactive results.
# Key:
# [1] = system: Falciformispora senegalensis CBS197.79; experiment: growth relative to untreated control; higher = less inhibition, active = 20 or less
# How it was run: (§1)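 In 96-well plates, suspended hyphal fragments of M. mycetomatis MM55 or F. senegalensis CBS197.79 were exposed to compound at 100 or 25 µM for 7 days at 37 °C. The suspension medium was colourless RPMI 1640 with L-glutamine and MOPS, adjusted to 68–72% transmission at 660 nm. Viability was measured with MTS (2 h, 490 nm) or resazurin (600 nm). Growth means metabolic activity compared with the untreated growth control after blank correction of both with medium plus dye.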
# [2] = system: Madurella mycetomatis MM55; experiment: as above
# How it was run: as §1
SMILES,growth ([1]; 25 µM),growth ([1]; 100 µM),growth ([2]; 25 µM),growth ([2]; 100 µM)
O[C@@H](c1cc(C(F)(F)F)nc2c(C(F)(F)F)cccc12)[C@H]1CCCCN1,8.55% (active),14.8% (active),,
CN1CCC(Oc2nc(Nc3ccccc3)nc3[nH]cc(-c4cnn(C)c4)c23)CC1,89%,79%,,
Cn1nc(-c2cccc(C#N)c2)c2cc(-c3n[nH]c(C4CCCN4)n3)ccc21 (stereo not drawn),98.7%,94.2%,,
CCCCOC(=O)c1c(C)cnc2ccccc12,90.5%,98.7%,,
Cn1ccnc1SCC(=O)Nc1ccc(C(=O)Nc2ncccc2O)cc1,87.2%,79.4%,,
COc1ccc(-c2cc3ncnc(N4CCN(CCN5CCCC5)CC4)c3s2)cc1,7.35% (active),14.9% (active),4.86% (active),4.96% (active)
FC(F)(F)c1cc(Cl)cc(Nc2nc3cnc(NC4CCC4)cc3[nH]2)c1,70.6%,10.8% (active),109%,27%
CCC(C)(C)n1nnnc1C(c1cc2ccc(C)cc2[nH]c1=O)N1CCN(c2ccccc2)CC1 (stereo not drawn),86%,84.3%,,
FC(F)(F)c1ccc(CNc2ccc(Cc3c[nH]c4ncc(Cl)cc34)cn2)cn1,95.7%,106%,,
CCCNc1nc(NC2CCCCC2)c2ccsc2n1,85.5%,88.3%,14.7% (active),48.2%
CNc1ccc2cc(NC(=O)c3ccc(C(F)(F)F)c(Cl)c3)ccc2n1,69.4%,104%,,
